Compounds with a hit are over-represented: about 2.6% of the library has one in this group of screens.
PME-1 primary: PME-1 inhibitors via competitive probe labeling, primary screen, biochemical, fluorescence polarization, FP-Rh probe, HTS; Protein phosphatase methylesterase 1 (Homo sapiens), Q9Y570; recombinant PME-1; inhibition, % at 5.9 µM; hit rate 0.53% among 320,000; AID 2130, 2009;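 active = inhibition above the campaign mean of all compounds plus 3 SD, cut at about 26% in these data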;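 note: competitive labeling of PME-1 active site by serine hydrolase directed probe; inhibitors block probe labeling so polarization falls and inhibition rises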
Target sequence (Q9Y570 whole entry, looked up): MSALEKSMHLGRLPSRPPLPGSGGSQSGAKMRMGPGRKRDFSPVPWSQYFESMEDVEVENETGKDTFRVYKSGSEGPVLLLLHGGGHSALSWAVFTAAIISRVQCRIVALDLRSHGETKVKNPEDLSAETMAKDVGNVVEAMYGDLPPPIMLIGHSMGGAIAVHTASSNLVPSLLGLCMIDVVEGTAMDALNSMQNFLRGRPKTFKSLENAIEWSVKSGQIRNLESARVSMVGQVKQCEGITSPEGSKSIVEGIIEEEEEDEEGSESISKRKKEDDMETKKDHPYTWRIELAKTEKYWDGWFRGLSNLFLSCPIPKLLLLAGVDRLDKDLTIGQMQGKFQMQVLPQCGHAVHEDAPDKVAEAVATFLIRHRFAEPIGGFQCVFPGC
Fam108B inh: mouse Fam108B serine hydrolase inhibitors, primary screen, counter-screen for RBBP9 inhibitor project, biochemical, fluorescence polarization. recombinant Fam108B, FP-Rh probe fluorescence polarization. inhibition, % at 9.51 µM. hit rate 0.33% among 300,000. AID 1947, 2009;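 active = inhibition above the screen mean inhibition plus 3 SD, computed separately per campaign, cut at about 18% in these data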;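 note: inhibitors lower polarization as less probe binds the enzyme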
PAD4 FP inh: human PAD4 inhibitors, primary screen, biochemical, fluorescence polarization, 1536-well format. Protein-arginine deiminase type-4 (Homo sapiens), Q9UM07. recombinant PAD4, RCA probe fluorescence polarization. inhibition, % at 6.36 µM. hit rate 0.41% among 330,000;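 active = percent inhibition above a cutoff equal to the mean of all tested compounds plus 3 SD, cut at about 15% in these data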
TCR CD3 inh: inhibitors of human TCR-CD3 interaction, primary screen, biochemical, fluorescence, TAMRA-labeled TCR probe; T-cell receptor (TCR); inhibition, % at 9.4 µM; hit rate 0.37% among 360,000; in the data active = inhibition above about 19%;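 note: recombinant mutant TCR 2C K166C tagged with TAMRA read by polarization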
SIAE inh: human SIAE inhibitors, primary screen, biochemical, fluorescence polarization, FP-Rh probe, 1536-well HTS. AID 1053197, 2014. SIAE FP-Rh probe binding. inhibition, % at 9.66 µM. hit rate 0.69% among 370,000;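 active = inhibition above a cutoff: mean of compounds within the control limits plus 3 SD of those, cut at about 17% in these data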
PRMT1 FP inh: PRMT1 methyltransferase inhibitors, primary screen, biochemical, fluorescence polarization. Protein arginine N-methyltransferase 1 (Homo sapiens), Q99873. recombinant PRMT1, activity-based probe fluorescence polarization. inhibition, % at 2.79 µM. hit rate 1.3% among 370,000. AID 652257, 2013;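 active = inhibition above about 21% made by adding two undisclosed values, limit read from the data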
Target sequence (Q99873 whole entry, looked up): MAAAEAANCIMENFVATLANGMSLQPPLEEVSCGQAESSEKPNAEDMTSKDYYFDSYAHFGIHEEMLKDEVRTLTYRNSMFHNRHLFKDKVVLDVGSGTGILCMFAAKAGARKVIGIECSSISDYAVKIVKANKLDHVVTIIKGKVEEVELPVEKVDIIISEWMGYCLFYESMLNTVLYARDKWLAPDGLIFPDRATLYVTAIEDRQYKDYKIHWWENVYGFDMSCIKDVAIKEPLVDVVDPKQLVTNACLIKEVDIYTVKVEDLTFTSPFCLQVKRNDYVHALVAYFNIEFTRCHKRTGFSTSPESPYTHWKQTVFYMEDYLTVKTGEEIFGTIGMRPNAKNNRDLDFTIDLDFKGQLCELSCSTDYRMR
Large screens that a line does not name were inactive.

O=C(CSc1ncccn1)N1CCN(C(=O)CSc2ncccn2)CC1	none
COC1=C[C@H](C(=O)NCc2ccc(Cl)cc2)C(C)C(c2ccccc2)CC1=O (stereo not given in full)	none (no result: PME-1 primary, Fam108B inh, PAD4 FP inh, TCR CD3 inh)
COC(=O)CCSc1cc(NCCOC(C)=O)c([N+](=O)[O-])c2nonc12	none
COCCn1c(C)cc(/C=C2\NC(=S)N(C)C2=O)c1C	PRMT1 FP inh 22
CC(C)CNC(=O)OCc1cn(Cc2ccccc2)nn1	none (no result: PME-1 primary, Fam108B inh, PAD4 FP inh, TCR CD3 inh)
CCOc1ccc(NC(C(=O)Nc2cccc(C(C)=O)c2)c2ccccc2)cc1 (stereo not given)	PME-1 primary 32
Cc1cc(=O)[nH]c(SCC(=O)Nc2nc3ccccc3s2)n1	PRMT1 FP inh 21
Cc1cc(NC(=O)Nc2cccc(F)c2)n(-c2ccccc2)n1	none (no result: PME-1 primary, Fam108B inh, PAD4 FP inh, TCR CD3 inh)
O=C1OCCN1/N=C/c1ccc([N+](=O)[O-])o1	none
Cc1ccc(S(=O)(=O)N(C(=O)c2ccncc2)c2ccc(OC(=O)c3ccncc3)c3ccccc23)cc1	PRMT1 FP inh 86
COC(=O)[C@]12C[C@H](CC(=O)N3CCCC3)C(=O)N(CCC3=CCCCC3)C1=C[C@H](C1CCCC1)O[C@@H]2C	none (no result: PME-1 primary, Fam108B inh, PAD4 FP inh, TCR CD3 inh)
COC(=O)c1ccc(CSC(=N)N)o1	none
Cc1ccc(S(=O)(=O)N2CCOCC2)cc1NC(=O)COC(=O)c1cccc(Cl)c1Cl	none (no result: PME-1 primary, Fam108B inh, PAD4 FP inh)
Cc1cc(C)cc(N(CC(=O)NC2CCC(C)CC2)S(=O)(=O)c2ccc(Br)s2)c1 (stereo not given)	none (no result: PME-1 primary, Fam108B inh, PAD4 FP inh, TCR CD3 inh)
O=c1[nH]c2ccc(S(=O)(=O)N3CCCC3)cc2o1	none (no result: PME-1 primary, Fam108B inh, PAD4 FP inh, TCR CD3 inh)
CC(Sc1ccccc1)C(=O)NNC(=O)c1ccncc1 (stereo not given)	PRMT1 FP inh 21
COc1ccc(CCNC(=O)COC(=O)CSc2ccc(C(N)=O)cc2[N+](=O)[O-])cc1OC	PRMT1 FP inh 22 (no result: PME-1 primary, Fam108B inh, PAD4 FP inh)
CCCN(CCC)C(=O)c1ccc2c(c1)N(Cc1ccccc1)C(=O)CS2=O (stereo not given)	PRMT1 FP inh 24
CCCCCCCN(C(=O)CCl)c1ccccc1C	PRMT1 FP inh 47
O=C(CNc1ccccc1)N/N=C/c1c(O)ccc2ccccc12	PME-1 primary 38
Cc1cccc(N=C2NC(=O)S/C2=C\c2ccco2)c1	PRMT1 FP inh 21
Cc1ccc2c(c1)[C@H]1[C@H](CO2)[C@H](c2ccccc2)[C@]2(C)C(=O)N(Cc3ccc(Cl)cc3)CC(=O)N12	none (no result: Fam108B inh)
COc1ccc(NC(=O)CSc2nnc(-c3ccco3)c(-c3ccco3)n2)cc1OC	none
CCN(CC)C(=S)SCC(=O)c1ccccc1	none
Cc1ccc(S(=O)(=O)N2CCOCC2)cc1NC(=O)COC(=O)c1ccccc1OCc1c(C)noc1C	PME-1 primary 32
CC(C)C(C)NC(=O)CSc1nc2scc(-c3ccco3)c2c(=O)n1-c1ccccc1 (stereo not given)	none
Cc1ccc(NC(=O)COC(=O)/C=C/c2ccco2)cc1S(=O)(=O)N(C)C	PRMT1 FP inh 21
O=c1[nH]c(=O)c2[nH]c(=S)[nH]c2[nH]1	PRMT1 FP inh 80 (no result: PME-1 primary, Fam108B inh, PAD4 FP inh)
CC(=O)C1=C(C)NC(SCC(=O)c2ccc(F)cc2)=C(C#N)C1CC(C)C (stereo not given)	PRMT1 FP inh 28
O=C(CSc1nnc(-c2ccccc2)n1-c1ccccc1)Nc1ccccc1-c1ccccc1	none (no result: PME-1 primary, Fam108B inh, PAD4 FP inh, TCR CD3 inh)
CN1CC=C(c2ccccc2)N(c2ccccc2)C1=O	none (no result: PME-1 primary, Fam108B inh, PAD4 FP inh, TCR CD3 inh)
CCOC(=O)c1sc2ccc(S(=O)(=O)N3CC(C)CC(C)C3)cc2c1N (stereo not given)	PRMT1 FP inh 21
COc1ccc(NC(=S)Nc2ccc3nc(C)c(C)nc3c2)cc1	none
CCOC(=O)CC1C(=O)NCCN1Cc1cccc(C(F)(F)F)c1 (stereo not given)	PRMT1 FP inh 24
CC(C)=CCC/C(C)=C/CNC(=O)C[C@H]1C[C@H](C(=O)N2CCCCC2)[C@@]2(C)c3[nH]c4cc(-c5ccco5)ccc4c3CCN2C1=O	PRMT1 FP inh 24 (no result: PME-1 primary, Fam108B inh)
C[C@H]1[C@@H](OC(=O)Nc2ccc(Br)cc2)CC[C@@]23CCCN2C(=O)CCC[C@@H]13	none (no result: PME-1 primary, Fam108B inh, PAD4 FP inh, TCR CD3 inh)
C/C(=N\Nc1nc2ccccc2s1)c1cccs1	PME-1 primary 32
Cc1nc2ccccn2c1P(=O)(c1ccccc1)c1ccccc1	none (no result: PME-1 primary, Fam108B inh, PAD4 FP inh, TCR CD3 inh)
CS(=O)(=O)N[C@@H]1C[C@@H]2O[C@@H](CO)CC[C@@H]2O[C@@H]1CCc1ccc(/C=C/c2ccccc2)cc1	none (no result: PME-1 primary, Fam108B inh, PAD4 FP inh, TCR CD3 inh)
COc1ccc(-c2c3c([nH]c(=S)c2C#N)CCC3)cc1	PRMT1 FP inh 23 (no result: PME-1 primary, Fam108B inh, PAD4 FP inh)
C/C(=C(/CCO)SSCC1CCCO1)N(C=O)Cc1cnc(C)nc1N (stereo not given)	PRMT1 FP inh 24
CCCC[C@H](C(=O)N(C)c1ccccc1)[C@@H](O)c1ccc2ccccc2c1	none (no result: PME-1 primary, Fam108B inh, PAD4 FP inh, TCR CD3 inh)
Cc1ccc(C(=O)CSC2=C(C#N)C(c3ccco3)C3=C(CCCC3=O)N2)cc1 (stereo not given)	PME-1 primary 32
C[C@@]12C[C@@H]3C(=O)N(Cc4ccccc4)CC(=O)N3[C@@H]1N(S(=O)(=O)c1ccccc1)c1ccccc12	none (no result: PME-1 primary, Fam108B inh, PAD4 FP inh, TCR CD3 inh)
O=C(O)CN1C(=O)/C(=C\c2cc(Br)ccc2OCc2ccc([N+](=O)[O-])cc2)SC1=S	PRMT1 FP inh 24
CCNC(=O)N(C)[C@H]1C[C@H]2c3[nH]c4c(-c5cccc(C)c5)cccc4c3CCN2C(=O)[C@H]1[C@H](C)O	none (no result: PME-1 primary, Fam108B inh, PAD4 FP inh, TCR CD3 inh)
CC(C)C(C)(C#N)NC(=O)CSc1nc2scc(-c3ccco3)c2c(=O)n1-c1ccccc1 (stereo not given)	PRMT1 FP inh 22
CC(=O)Nc1ccc(S(=O)(=O)NNc2cccc(C)c2)cc1	PRMT1 FP inh 23
COc1ccc2c(c1)CN1C(=O)N(CC(C)C)S(=O)(=O)CC21 (stereo not given)	none (no result: PME-1 primary, Fam108B inh, PAD4 FP inh, TCR CD3 inh)
CCCC(=O)OC12CCCN(C1)/C(=C/c1ccc(OC)cc1)C2 (stereo not given)	none (no result: PME-1 primary, Fam108B inh, PAD4 FP inh, TCR CD3 inh)
CC1CCC(NC(=O)COC(=O)CSc2ccc(C(N)=O)cc2[N+](=O)[O-])CC1 (stereo not given)	none
CCCOc1ccc(-c2nc(CSCC(=O)NC3CC3)c(C)o2)cc1	none (no result: PME-1 primary, Fam108B inh, PAD4 FP inh, TCR CD3 inh)
CC1(OC(=O)c2cnc3ccccc3n2)C(=O)C=C2C=C(C3CC3)OC=C2C1=O (stereo not given)	PME-1 primary 66, Fam108B inh 48, PAD4 FP inh 38 (no result: TCR CD3 inh, SIAE inh, PRMT1 FP inh)
O=[N+]([O-])c1c(NCCCO)cc(Sc2ccc(Cl)cc2)c2nonc12	none
CCOC(=O)c1ccc2c(c1)C1C=CCC1C(C(=O)OCC)N2 (stereo not given)	PRMT1 FP inh 23
CCN(C(=O)COC(=O)CCC(=O)c1ccccc1)c1c(N)n(Cc2ccccc2)c(=O)[nH]c1=O	SIAE inh 26 (no result: Fam108B inh)
O=C(NC1CCCCC1)O[C@H]1CC[C@@]23CCCN2C(=O)CCC[C@H]3C1	none (no result: PME-1 primary, Fam108B inh, PAD4 FP inh, TCR CD3 inh)
CCc1ccc2nc(SCC(=O)N3CC(=O)Nc4ccccc43)c(C#N)cc2c1	PME-1 primary 34

Bioassay records: PubChem, The Scripps Research Institute Molecular Screening Center
